Screening results as filed in PubChem BioAssay.
Compounds with a hit are over-represented: about 1.5% of the library has one in this group of screens.
PI5P4Ka inh = blocks human PI5P4K alpha kinase activity | P48426 | PI5P4Kalpha enzyme, ADP-Glo luminescence, 60 min; stronger effect = lower value | max response, % | actives 1.2% (n = 330,000) | AID 652105; active = max response of -50% or lower; inconclusive = between -30% and -50%; inactive = -30% or higher; note: value at the top dose of about 77 µM
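Compounds were pin-transferred onto PI5P4Kalpha and substrate in HEPES pH 7.4 buffer with EGTA, CHAPS and 5% DMSO. ATP (5 microM final) started the reaction, which ran 60 minutes at room temperature before ADP-Glo detection.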
TDP1 block = inhibitors of human tyrosyl-DNA phosphodiesterase TDP1 | recombinant TDP1, AlphaScreen DNA substrate cleavage | Q9NUW8 | AID 485290 | Potency, µM (series often up to 130 µM), most hits filed as inhibitors | actives 0.28% (n = 350,000); note: nearly all actives have a fitted effect of over 40% in size
Target sequence (Q9NUW8 whole entry, looked up): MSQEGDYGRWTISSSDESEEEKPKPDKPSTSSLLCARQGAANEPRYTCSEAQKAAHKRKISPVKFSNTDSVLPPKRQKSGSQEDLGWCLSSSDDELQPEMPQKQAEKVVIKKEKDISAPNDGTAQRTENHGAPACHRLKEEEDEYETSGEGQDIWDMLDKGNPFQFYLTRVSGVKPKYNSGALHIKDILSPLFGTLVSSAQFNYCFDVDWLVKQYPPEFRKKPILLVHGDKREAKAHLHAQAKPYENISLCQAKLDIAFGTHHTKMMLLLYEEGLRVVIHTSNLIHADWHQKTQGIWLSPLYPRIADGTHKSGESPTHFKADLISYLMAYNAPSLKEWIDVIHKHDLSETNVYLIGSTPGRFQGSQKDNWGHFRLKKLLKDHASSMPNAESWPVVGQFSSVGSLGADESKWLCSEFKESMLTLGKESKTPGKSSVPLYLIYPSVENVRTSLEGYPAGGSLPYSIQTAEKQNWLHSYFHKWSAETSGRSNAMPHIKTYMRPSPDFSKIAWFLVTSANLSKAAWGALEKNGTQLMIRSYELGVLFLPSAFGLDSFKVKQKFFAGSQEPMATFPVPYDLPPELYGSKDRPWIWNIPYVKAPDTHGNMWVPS
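Steps: enzyme plus compound, 15 min RT; add biotin/phosphotyrosine-FITC oligonucleotide (15 nM final), react 5 min; add donor/acceptor beads (10 ug/ml final), 10 min; read AlphaScreen. Tdp1 at 1 nM final.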
WRN inhibitor = WRN helicase (human) inhibition | AID 651768 | WRN helicase unwinding, fluorescent forked duplex, kinetic | actives 0.46% (n = 360,000) | Potency, µM (doses to about 114 µM), hits mostly inhibitors; note: nearly all actives have a fitted effect of over 55% in size
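WRN at 20 nM final was preincubated with compound for 15 min at room temperature; reaction started with 100 nM forked duplex oligonucleotide carrying fluorophore and quencher plus 2 mM ATP (final). Unwinding followed kinetically by red fluorescence (ex 525/em 598 nm).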
FEN1 inhibitor = blocks human flap endonuclease 1; Potency, µM (titrated, usually from 114 µM), most hits filed as inhibitors; AID 588795; Recombinant FEN1 flap cleavage, fluorescence, 15 min; actives 0.35% (n = 390,000); note: nearly all actives have a fitted effect of over 65% in size
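Recombinant FEN1 (10 nM) was preincubated with pin-transferred compounds for 15 min at room temperature, then flap DNA substrate (50 nM final) was added. Plates were read at 0 and 15 min, and normalized concentration–response data were fitted to a four-parameter Hill equation.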
PGK inhibitor = inhibitors of T. brucei phosphoglycerate kinase; PGK/GAPDH coupled, Kinase-Glo luminescence, 60 min; Potency, µM (series often up to 57.5 µM), actives largely listed as inhibitors; actives 0.043% (n = 380,000); AID 602233; note: nearly all actives have a fitted effect of over 60% in size
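Luminescent ATP detection (Kinase-Glo Plus) follows a 60-minute room-temperature incubation, with wells lacking PGK as controls. Buffer: 100 mM TEA (pH 7.6), 5 mM MgCl2, 0.01% Tween-20. Coupling enzyme GAPDH (100 nM final) supplies unstable 1,3-BPG in-well.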
Tb PFK block = T. brucei PFK enzyme inhibition | O15648 | actives 0.17% (n = 330,000) | Potency, µM (top dose mostly 57.5 µM), hits mostly inhibitors | T. brucei PFK, ADP-Glo luminescence; note: nearly all actives have a fitted effect of over 60% in size
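Activity is normalized to no-enzyme wells (full inhibition) and 1.25 nM enzyme wells (no inhibition). Reaction: 0.5 mM F6P, 0.1 mM ATP, 45 min RT, ADP-Glo luminescence; concentration-response curves fitted and classed by quality.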
A number is an active result; . = inactive; ? = inconclusive; / = no result given; ! = not active in a repeat; [ ] = dose if it differs, or a comment. Unless noted, calls come from the whole dose curve; as a rule, active = well fitted curve in the direction sought with a large enough effect; inconclusive = small, poorly fitted or top-dose-only effect, or another doubt; inactive = no such curve, though single readings can be large; an effect the other way counts as inactive or inconclusive.

SMILES	PI5P4Ka inh	TDP1 block	WRN inhibitor	FEN1 inhibitor	PGK inhibitor	Tb PFK block
COc1ccc(C2Nc3ccccc3C(=O)N2Cc2cccnc2)cc1COc1ccc(NC(C)=O)cc1 (centres undefined)	/	.	/	/	/	/
Cc1cccc(CN2Cc3cccc4c3[C@H](C=CC4)CC2=O)c1	/	/	/	.	/	/
CCCCOc1ccc(-c2c(C#N)c(N)[nH]c(=S)c2C#N)cc1	-95	.	.	.	.	.
C/C(N)=C(/C#N)C(=O)COC(=O)C1Cc2ccccc2CN1S(C)(=O)=O (centres undefined)	-59.4!	?	.	.	.	.
COc1ccc(/C=C/C(=O)Oc2cc(C)[nH]c(=O)c2[N+](=O)[O-])cc1OC	.	.	.	.	.	.
CCCCc1c(C)[nH]c2c(OC)cccc2c1=S	/	/	/	.	/	/
Cc1nc(NC(N)=S)sc1C(=O)Nc1ccccc1	/	.	.	.	.	.
Cc1cc2nc3c(=O)[nH]c(=O)nc-3n(CC(O)C(O)C(O)CO)c2cc1C (centres undefined)	/	.	/	/	/	/
CCCCCCCCN(CCCCCCCC)c1ccc(/C=C/c2ccnc3ccccc23)cc1	/	/	/	.	/	/
Cc1ccc(N/N=C(\C#N)C(N)=S)cc1C	-51	.	.	.	.	.
O=C(CN1C(=O)S/C(=C\c2cc(Cl)c(O)c(Cl)c2)C1=O)Nc1ccccc1	-86	/	.[11.6 µM]	.	.	.
O=C1/C(=C/c2ccc(O)c(O)c2)Oc2ccccc21	/	.	/	/	/	/
NNc1ccccc1C(F)(F)F	.	50µM	?	.	.	.
CC(=O)C(Sc1nn(C)c(=S)s1)C(=O)Nc1ccccc1 (centres undefined)	-83	.	.	.	.	.
Cc1nc2ccc(NC(=O)N3CCOCC3)cc2nc1C	.	.	.	.	.	.
CCOc1ccc(NC(=O)Cn2cc(C(=O)c3ccccc3)c(=O)c3cc(OC)ccc32)cc1	/	.	/	.	.	/
O=c1[nH]n2c(=O)c3c([nH]c2c1N=Nc1cccc(Cl)c1)CCC3	-58	.	?	?	.	?
Cc1ccccc1NC(=S)NC(=O)/C=C/c1ccco1	-58.3	.	79.4µM	79.4µM	.	.
c1coc(-c2nc(-c3ccco3)c(-c3ccco3)nc2-c2ccco2)c1	/	3.2µM	20µM	35µM	?	?
COc1ccccc1NC(=O)c1cc2ccccc2o/c1=N\O	.	/	100µM	.	.	.
COc1cc(S(=O)(=O)O)c(C)cc1N=Nc1c(O)ccc2cc(S(=O)(=O)O)ccc12	/	/	/	35µM	/	/
COc1ccccc1NS(=O)(=O)c1cc(NC(=O)CNC(=O)c2ccc(C)s2)ccc1Cl	.	.	56µM	45µM	.	.
O=C(Cn1c(=O)oc2ccccc21)Nc1n[nH]c(=S)s1	-79	.	.	?	.	.
COc1cc2sc3cc(NCC[C@@H]4CCCN4C)ccc3c(=O)c2cc1OC	.	.	?	22µM	.	.
Cc1ccc(NS(=O)(=O)c2ccc3ccccc3c2)cc1C	/	.	/	/	/	/
SMILES	PI5P4Ka inh	TDP1 block	WRN inhibitor	FEN1 inhibitor	PGK inhibitor	Tb PFK block
COc1cc(NC(=O)C(OC(=O)CNC(=O)c2ccccc2)c2ccccc2)cc(OC)c1 (centres undefined)	/	.	/	/	/	/
CC(C)C(=O)NC(c1cccs1)c1cc([N+](=O)[O-])c2cccnc2c1O (centres undefined)	-84	.	.	.	.	.
COc1cc(/C=C(\C#N)C(=O)N2CCOCC2)cc(Br)c1O	-61	.	.	.	/	.
O=C1CN(S(=O)(=O)c2c(F)cccc2F)CCN1S(=O)(=O)c1ccc2c(c1)OCCO2	/	.	/	/	/	/
CCOC(=O)C1=C(C)OC(N)=C(C#N)C1c1ccc(O)c(OC)c1 (centres undefined)	.	.	.	.	.	.
COc1cccc2sc3ccc(NCCC4CCCN4C)cc3c(=O)c12 (centres undefined)	.	/	.	?	.	.
CC(SC1=NS(=O)(=O)c2ccccc21)C(=O)O (centres undefined)	/	.	/	.	/	/
CCN(CC)c1ccc(C(=C2C=CC(=[N+](CC)CC)C=C2)c2ccc(S(=O)(=O)O)cc2S(=O)(=O)[O-])cc1	-57	/	.[11.6 µM]	?	?	/
CCN(CC)S(=O)(=O)c1cc(NC(=O)Cn2ncc(Cl)c(Cl)c2=O)ccc1C	-83	.	.	.	.	.
CN(C)c1ccc(/C=C/c2c3ccccc3cc[n+]2[O-])cc1	/	/	/	.	/	/
O=C(C[n+]1ccc(Cl)c2ccc(Cl)cc21)c1ccc(F)cc1	/	/	/	.	/	/
O=C1[C@H](Cc2ccccc2)NC/C=C\C[C@@H](c2ccc(Cl)cc2)N1Cc1ccccc1	/	/	/	.	/	/
CCCCON1C(=O)c2cccc3cccc(c23)C1=O	.	35µM	.	.	.	.
CSCCC(NS(=O)(=O)c1ccc(Br)cc1)C(=O)OCC(=O)NC1CC1 (centres undefined)	.	.	.	.	.	.
CCC(C)Oc1ccc(/C=C/c2[nH]c(=O)[nH]c(=O)c2[N+](=O)[O-])cc1OC (centres undefined)	-58	.	.	.	.	?
COc1ccc(OC)c(Nc2nc(=O)c3cccnc3s2)c1	-89	.	.	.	.	.
Cc1ccc(S(=O)(=O)N2CCCCC2)cc1NC(=O)Cn1ncc(Cl)c(Cl)c1=O	-52	.	.	.	.	.
O=c1[nH]cnc2n[nH]nc12	/	/	/	.	/	/
Cc1cc2ccccc2c[n+]1CC(=O)c1ccc(F)cc1	/	/	/	.	/	/
COc1ccc(-c2nc3ccccc3n2Cc2ccccc2)cc1COc1ccc(NC(C)=O)cc1	/	.	/	/	/	/
COc1ccc(/C=C2\SC(=O)N(CCC(=O)Nc3ccc(S(=O)(=O)Nc4nccs4)cc3)C2=O)cc1	.	.	.	.	.	.
